About 1,000 (43%) of roughly 2,300 compounds were called active. So high a share suggests a set chosen from earlier hits. The list is a sample of the results. A number with no mark means an inactive call.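 Rule for the calls: active = compounds inhibiting the enzyme by at least 50% at 15 µM in any one of the replicates; inactive = the rest.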
Target: Fatty acid synthase (Homo sapiens) (UniProt P49327)
Assay: inhibition of human FAS-TE enzyme activity – biochemical, fluorescence intensity, single concentration, confirmation (AID 624325);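 note: 0% = enzyme with DMSO only and 100% = wells lacking enzyme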
Conditions: recombinant FAS-TE, OMFH fluorogenic substrate, at 15 µM, hits give high values

Fatty acid synthase (Homo sapiens), sequence (P49327 whole entry, looked up): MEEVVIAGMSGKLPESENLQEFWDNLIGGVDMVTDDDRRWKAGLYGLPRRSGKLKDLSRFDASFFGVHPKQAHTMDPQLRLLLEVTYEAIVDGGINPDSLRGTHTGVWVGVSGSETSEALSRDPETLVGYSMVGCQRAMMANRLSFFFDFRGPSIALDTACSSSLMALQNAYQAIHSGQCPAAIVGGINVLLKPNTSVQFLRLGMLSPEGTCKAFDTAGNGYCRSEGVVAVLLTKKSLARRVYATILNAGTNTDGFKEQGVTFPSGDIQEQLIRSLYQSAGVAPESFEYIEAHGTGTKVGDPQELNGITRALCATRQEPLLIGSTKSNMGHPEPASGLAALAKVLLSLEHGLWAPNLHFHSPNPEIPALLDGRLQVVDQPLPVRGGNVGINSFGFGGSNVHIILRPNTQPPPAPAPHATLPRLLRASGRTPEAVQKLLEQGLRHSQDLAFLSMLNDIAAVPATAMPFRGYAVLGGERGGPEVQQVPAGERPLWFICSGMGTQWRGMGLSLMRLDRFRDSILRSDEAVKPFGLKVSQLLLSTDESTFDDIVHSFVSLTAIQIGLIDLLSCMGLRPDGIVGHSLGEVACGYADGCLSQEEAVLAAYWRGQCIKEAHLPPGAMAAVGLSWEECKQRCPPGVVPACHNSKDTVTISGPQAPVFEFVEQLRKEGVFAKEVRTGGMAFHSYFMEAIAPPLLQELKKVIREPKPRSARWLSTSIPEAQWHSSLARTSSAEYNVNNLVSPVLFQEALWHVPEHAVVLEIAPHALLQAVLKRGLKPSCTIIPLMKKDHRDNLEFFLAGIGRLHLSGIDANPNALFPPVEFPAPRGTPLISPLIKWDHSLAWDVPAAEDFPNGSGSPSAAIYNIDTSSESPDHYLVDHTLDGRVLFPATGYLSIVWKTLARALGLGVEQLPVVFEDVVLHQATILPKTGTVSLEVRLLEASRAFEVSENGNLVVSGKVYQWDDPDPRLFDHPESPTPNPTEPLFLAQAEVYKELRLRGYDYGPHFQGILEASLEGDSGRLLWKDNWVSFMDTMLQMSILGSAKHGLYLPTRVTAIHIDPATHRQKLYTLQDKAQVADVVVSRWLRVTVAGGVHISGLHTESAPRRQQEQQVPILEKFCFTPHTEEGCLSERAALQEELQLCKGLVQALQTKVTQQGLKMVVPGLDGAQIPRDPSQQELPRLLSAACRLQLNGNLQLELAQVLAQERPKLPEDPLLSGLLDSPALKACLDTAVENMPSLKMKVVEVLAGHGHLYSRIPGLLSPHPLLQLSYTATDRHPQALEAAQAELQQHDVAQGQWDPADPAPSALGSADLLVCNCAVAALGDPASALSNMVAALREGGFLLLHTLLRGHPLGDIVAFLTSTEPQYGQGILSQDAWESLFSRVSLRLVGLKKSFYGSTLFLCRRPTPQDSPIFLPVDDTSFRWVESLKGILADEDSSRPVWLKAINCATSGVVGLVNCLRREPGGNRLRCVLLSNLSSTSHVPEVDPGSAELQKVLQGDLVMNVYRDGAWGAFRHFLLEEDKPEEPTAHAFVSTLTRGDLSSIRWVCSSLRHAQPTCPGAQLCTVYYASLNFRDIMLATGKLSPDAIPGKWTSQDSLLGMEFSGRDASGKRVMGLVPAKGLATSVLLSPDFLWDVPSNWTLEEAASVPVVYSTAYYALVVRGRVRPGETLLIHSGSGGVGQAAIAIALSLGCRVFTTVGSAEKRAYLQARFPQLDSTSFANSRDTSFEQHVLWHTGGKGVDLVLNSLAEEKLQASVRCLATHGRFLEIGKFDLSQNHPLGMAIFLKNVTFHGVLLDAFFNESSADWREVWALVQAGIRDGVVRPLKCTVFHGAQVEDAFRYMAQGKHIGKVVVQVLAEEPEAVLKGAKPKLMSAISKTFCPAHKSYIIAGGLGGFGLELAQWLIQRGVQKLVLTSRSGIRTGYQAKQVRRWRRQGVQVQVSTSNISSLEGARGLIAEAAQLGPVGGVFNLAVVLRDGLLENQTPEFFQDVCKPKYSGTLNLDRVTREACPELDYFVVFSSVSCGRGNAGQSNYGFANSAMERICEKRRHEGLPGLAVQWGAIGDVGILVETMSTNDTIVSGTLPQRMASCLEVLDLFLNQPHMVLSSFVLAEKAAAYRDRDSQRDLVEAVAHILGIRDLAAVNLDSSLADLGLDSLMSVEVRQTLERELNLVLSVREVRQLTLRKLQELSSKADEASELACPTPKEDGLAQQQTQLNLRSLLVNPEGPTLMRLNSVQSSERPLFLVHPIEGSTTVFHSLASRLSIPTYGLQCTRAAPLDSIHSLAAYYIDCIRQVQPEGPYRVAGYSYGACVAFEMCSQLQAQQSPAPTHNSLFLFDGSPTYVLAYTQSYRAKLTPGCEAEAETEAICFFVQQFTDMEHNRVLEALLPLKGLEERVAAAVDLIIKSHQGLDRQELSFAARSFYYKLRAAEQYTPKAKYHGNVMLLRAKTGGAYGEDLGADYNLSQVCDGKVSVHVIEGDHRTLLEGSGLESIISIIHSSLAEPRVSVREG

Row | Structure (SMILES) | inhibition
1 | CCCCOC(=O)CNc1nnc(SCC(=O)OCC)[nH]c1=O | 51% (active)
2 | Cc1cc(C(=O)N/N=C/c2cc([N+](=O)[O-])cc(C)c2O)n[nH]1 | 72.6% (active)
3 | COc1cc(-c2noc(C3CCCN(S(=O)(=O)c4cccc(Cl)c4)C3)n2)cc(OC)c1OC (stereo not given) | 30.8%
4 | O=[N+]([O-])c1cc(Br)c(O)c(/C=N/Nc2nc3ccccc3s2)c1 | 16.1%
5 | Cc1ccc(S(=O)(=O)N2CC[C@H]3[C@@H](C2)C(=O)C[C@@H](c2ccccc2)N3S(=O)(=O)c2ccc(C)cc2)cc1 | 13.8%
6 | Nc1c(-c2cccc(Cl)c2)cnn1-c1cccc([N+](=O)[O-])c1 | 48.9% (active)
7 | CCOC(=O)N1CCN(Cc2nc3ccc([N+](=O)[O-])cc3c(=O)n2-c2cccc(OC)c2)CC1 | 76.1% (active)
8 | O=S(=O)(Nc1cccc(-n2cnnn2)c1)c1cnc(Cl)c(Cl)c1 | 68% (active)
9 | CC(C)Oc1ccc(Cc2n[nH]c(=S)n2Cc2ccccc2)cc1Cl | 39.1% (active)
10 | O=C(Nc1ccccc1)c1nnsc1S(=O)(=O)c1ccc(Cl)cc1 | 72.3% (active)
11 | COc1ccc([N+](=O)[O-])cc1N(CC(O)Cn1nnc2ccccc21)S(=O)(=O)c1ccc(C)cc1 (stereo not given) | 65.3% (active)
12 | O=C1[C@H]2[C@@H](c3ccc(F)cc3)N3C(=O)N(c4ccc(C(F)(F)F)cc4)C(=O)[C@@]3(Cc3ccccc3)[C@H]2C(=O)N1C1CCCCC1 | 17.3%
13 | COc1ccc(-c2csc3nc(-c4ccccc4F)oc(=O)c23)cc1OC | 57.9% (active)
14 | Cc1cccc([C@@H]2[C@@H]3C(=O)N(Cc4ccccc4)C(=O)[C@@H]3[C@]3(Cc4ccc(Cl)cc4)C(=O)N(c4cccc(Cl)c4)C(=O)N23)c1 | 11.9%
15 | COc1ccc(C2Nc3ccccc3C(=O)N2c2ccc(Cl)cc2)cc1Cn1cc([N+](=O)[O-])cn1 (stereo not given) | 41.9%
16 | C[C@@]12C(=O)N(c3cccc(Br)c3)C(=O)N1[C@H](c1ccc(Cl)cc1)[C@@H]1C(=O)N(C3CCCCC3)C(=O)[C@@H]12 | 54% (active)
17 | CCN1C(=O)[C@H]2[C@@H](c3ccc(-c4ccc(F)cc4)cc3)N[C@@](Cc3ccccc3)(C(=O)OC)[C@H]2C1=O | 43.4%
18 | COc1ccc(S(=O)(=O)N2CCCCC2)cc1NC(=O)c1cc([N+](=O)[O-])ccc1N1CCOCC1 | 25.8%
19 | O=c1ccc2c(-c3ccccc3S(=O)(=O)O)c3ccc(O)c(O)c3oc-2c1O | 56.1% (active)
20 | COc1ccc(NS(=O)(=O)c2cc(NC(=O)/C=C/c3cc(OC)c(OC)c(OC)c3)ccc2N2CCCCC2)cc1 | 19.7%

— PubChem BioAssay AID624325 (Sanford-Burnham Center for Chemical Genomics, 2012)
